Bioassay records from PubChem.
Compounds with a hit are over-represented: about 1.3% of the library has one in this group of screens.
GALC G270D act = galactocerebrosidase G270D activity enhancement, cell-based; P54803; 145M-Twi-hGALC-G270D cells, HMU-beta-Gal fluorescence, 48 h; AID 1159614; Potency, µM (doses to about 57.5 µM), usual class: activators; 45,000 tested, 0.1% active; also: 0% is about no effect; nearly all actives have a fitted effect of over 65% in size
Target sequence (P54803 whole entry G286D): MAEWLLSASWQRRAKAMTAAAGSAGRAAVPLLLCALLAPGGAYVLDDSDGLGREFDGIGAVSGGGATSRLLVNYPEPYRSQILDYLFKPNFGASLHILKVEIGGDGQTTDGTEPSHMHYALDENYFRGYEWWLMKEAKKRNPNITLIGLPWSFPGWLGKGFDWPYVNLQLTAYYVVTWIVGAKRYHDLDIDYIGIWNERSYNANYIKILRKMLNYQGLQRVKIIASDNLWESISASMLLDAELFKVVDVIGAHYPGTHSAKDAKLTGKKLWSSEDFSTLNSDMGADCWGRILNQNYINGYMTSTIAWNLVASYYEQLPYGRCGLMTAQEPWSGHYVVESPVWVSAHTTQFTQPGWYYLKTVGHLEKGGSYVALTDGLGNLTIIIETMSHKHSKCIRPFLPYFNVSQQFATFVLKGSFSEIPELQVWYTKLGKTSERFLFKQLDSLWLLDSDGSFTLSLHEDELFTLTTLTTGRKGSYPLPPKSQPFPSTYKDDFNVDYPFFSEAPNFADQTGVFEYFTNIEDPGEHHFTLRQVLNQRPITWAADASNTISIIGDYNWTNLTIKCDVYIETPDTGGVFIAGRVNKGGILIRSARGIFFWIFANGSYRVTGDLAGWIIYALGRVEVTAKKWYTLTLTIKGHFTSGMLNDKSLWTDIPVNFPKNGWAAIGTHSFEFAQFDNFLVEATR
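qHTS, 1536-well; 145M-Twi-hGALC-G270D cells (WT line also made) in DMEM/F12 + 10% FBS; compound incubation on live cells; HMU-β-gal 0.1 mM final, pH 5.2, NaTC; carbonate stop; fluorescence increase = enhanced residual activity.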
FH mod = Identification of activators of human fumarate hydratase by quantitative high-throughput screening. FH coupled MDH/diaphorase resazurin fluorescence, 15 min. Potency, µM (highest dose often 79.9 µM), for the others: top-dose activity change, negative = inhibition, most hits filed as inhibitors. Fumarate hydratase, mitochondrial (Homo sapiens), P07954. 54,000 tested, 0.22% active. AID 1347055, 2019; also: % is scaled to controls: 0 for no effect and ±100 for the full control effect; the screen sought activators but most active calls are inhibition curves; nearly all actives have a fitted effect of over 45% in size
HTT promoter inh = inhibits huntingtin promoter activity | HEK293 HTT promoter firefly luciferase reporter, 24 h | Potency, µM (doses to about 57.5 µM), for the others: at the top dose activity change, negative = inhibition, most hits filed as inhibitors | 48,000 tested, 0.93% active; also: nearly all actives have a fitted effect of over 50% in size
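HEK293 Fluc reporter, 2,500 cells/well, 24 h pre-culture; cpds up to 57.5 uM final, 24 h 37 degrees C; Dual-Glo, 10 min RT; normalized vehicle = 0%, zero RLU = -100%.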
HTT-AS act = activators of huntingtin-antisense promoter activity. HEK293 HTT-AS promoter firefly luciferase reporter, 24 h; response scale: percent change from vehicle, -100% = no light. Potency, µM (doses to about 57.5 µM), for inactives: at the highest dose activity change, positive = activation, usual class: activators. 48,000 tested, 0.24% active; also: nearly all actives have a fitted effect of over 55% in size
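HEK293 Fluc reporter, 2,500 cells/well, 24 h pre-culture; cpds up to 57.5 uM final, 24 h 37 degrees C; Dual-Glo, 10 min RT; normalized vehicle = 0%, zero RLU = -100%.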
Numbers without * were called inactive; i = inactive; u = inconclusive; x = no result given; ! = a repeat was not active; [ ] = remark or other dose. Calls follow the shape of the dose curve; as a rule, active = well fitted curve in the direction sought with a large enough effect; inconclusive = small, poorly fitted or top-dose-only effect, or another doubt; inactive = no such curve, though single readings can be large; an effect the other way counts as inactive or inconclusive. Potency is read from the fitted curve at half-maximal effect.

SMILES	GALC G270D act	FH mod	HTT promoter inh	HTT-AS act
COc1cc(C2CC(=O)c3c([nH]c(C(=O)OC4CCCC4)c3C)C2)cc(OC)c1OC (configuration not stated)	i	-28.6%	4.47µM*	-54.0%
COc1ccccc1C(=O)N1c2ccccc2C(C)(c2ccc(Cl)cc2)CC1(C)C (configuration not stated)	i	-9.8%	25.1µM*	-50.1%
Cc1ccc(CN2CCC(CNC(=O)Nc3cccc(Cl)c3C)C2)cc1 (configuration not stated)	i	1.8%	-19.7%	-18.3%
CCOC(=O)c1c(N)n(-c2cccc(OC)c2)c2nc3ccccc3nc12	3.98µM*	-2.6%	-2.8%	-7.1%
O=C(Nc1ccc(F)cc1F)C1CCCN1S(=O)(=O)c1cccc2nsnc12 (configuration not stated)	i	-7.7%	-10.2%[11.5 µM]	-11.1%
COc1ccccc1CCNC(=O)C(=O)NCC(c1ccco1)S(=O)(=O)c1ccc(C)cc1 (configuration not stated)	7.94µM*	-25.4%	u	-24.4%
Cc1ccc2oc(-c3ccc(Cl)cc3)c(O)c(=O)c2c1	i	12.7%	89.1%	2.51µM*
CCOc1ccc(Sc2cc(C(=O)NCc3ccc(C)cc3)c3ccccc3n2)cc1	i	-0.4%	-13.4%	-0.6%
O=C(Nc1cccc(C(F)(F)F)c1)Nc1cc(S(=O)(=O)NC2CC2)ccc1-c1ccsc1	x	19.3µM*!	u	-18.3%
CCCC(=O)N(c1ccc2oc(C)c(C(C)=O)c2c1)S(=O)(=O)c1ccc(CC)cc1	i	-11.8%	5.01µM*	-54.4%
COc1ccc(CNC(=O)Cn2c(=O)nc(-c3ccccc3)c3ccccc32)cc1OC	i	-14.5%	u	-67.9%
O=C(Nc1ccc(OC(F)(F)F)cc1)c1noc2c1CCCC2	i	-0.1%	107.3%	1.12µM*
O=c1n(Cc2cccc(F)c2)c2ccccc2c2nc(-c3ccccc3)nn12	i	-12.3%	-7.1%	-17.1%
Clc1cccc(-n2ncc3c(NCCCc4ccccc4)ncnc32)c1	i	-18.1%	-23.7%	-8.3%
CC(=O)O[C@H]1CC[C@@]2(C)C(CC[C@@H](C)[C@]23Cc2c(O)cc4c(c2O3)CN([C@@H](CCC(=O)O)C(=O)O)C4=O)C1(C)C (some centres not stated)	x	3.2%[53.3 µM]	x	x
CC1Cc2ccccc2N1S(=O)(=O)c1nnc(NC(=O)c2ccccc2)s1 (configuration not stated)	i	-11.2%	-23.0%	u
CCOc1ccc(-c2cc(CCCC(=O)NCCc3cc(OC)c(OC)c(OC)c3)no2)cc1	i	-0.8%	15.8µM*	-78.8%
COc1cc(CN(C(=O)c2ccc(OC(C)C)cc2)c2ccccn2)cc(OC)c1OC	i	-4.3%	15.8µM*	-54.1%
O=C(Cn1c(=O)nc(-c2ccccc2)c2ccccc21)NCc1ccc(Cl)cc1	i	u	u	-20.5%
Cc1cc(C)c(NC(=O)CSc2nccn2Cc2ccco2)c(C)c1	i	3.3%	43.9%	5.01µM*
CCc1ccccc1NC(=O)CSc1nncn2c1cc1oc(C)cc12	i	-3.7%	-25.7%	-32.4%
CCOc1cc(NC(C)=O)ccc1C(=O)OC	i	3.5%[53.3 µM]	-0.7%	-6.3%
Cc1ccc(/C=C/C(=O)Nc2ccccc2C(N)=O)o1	i	-8.8%	60.3%	3.98µM*
C[n+]1cc2c3c(ccc2c2ccc4cc5c(cc4c21)OCO5)OCO3	i	15.8µM*!	2.82µM*	-93.4%[25.1 µM]
Cc1ccccc1N1CC(C(=O)Nc2ccc(Br)cc2)CC1=O (configuration not stated)	i	-10.9%	-20.2%	-13.6%
SMILES	GALC G270D act	FH mod	HTT promoter inh	HTT-AS act
CC(C)c1ccc(NC(=O)c2ccc3c(c2)CCCN3S(C)(=O)=O)cc1	i	-20.1%	10µM*	-31.2%
Cc1ccc(NC(=O)C(=O)NCc2ccco2)cc1	i	9.7%	48.2%	5.01µM*
CCCS(=O)(=O)c1nc(S(=O)(=O)c2ccc(C)cc2)c(N(CC)CC)s1	7.94µM*	-24.8%	-11.5%	-12.8%
CCc1c(C)c2ccc3c(c2oc1=O)CN(Cc1ccccc1)CO3	25.1µM*	2.0%	-36.4%	-21.9%
COc1ccccc1CCNC(=O)C(=O)NCC(c1ccco1)S(=O)(=O)c1cccs1 (configuration not stated)	i	14.7%	-22.0%	-16.0%
O=c1[nH]c2ccccc2n1CCCN1CCN(C(c2ccccc2)c2ccccc2)CC1	i	-6.8%[53.3 µM]	u	-30.9%
